Laboratory results: PubChem BioAssay
Results filed as inconclusive are left out. Activity calls are given as the source filed them.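 Rule for the calls, unless noted: active = viability at or below 10% of carrier control in both of two separate runs; inconclusive = viability at or below 10% in only one of the two runs; inactive = the rest.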

Legend:
[1] = reducers of endogenous Her2 protein level, primary screen, SKBR3 breast tumor cells, AlphaScreen, ATP viability (AID 461;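 active = Her2 level under about 52% in both replicate screens, with viability over 70% of control, limit read from the data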;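 for Her2 level: lower value means less Her2 protein in the cells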;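 for viability: percent of carrier control wells set as 100% viability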); details: 18-24 h, measured here: SKBR3 viability, ATP luminescence, at 10 µM
[2] = biological target: Receptor tyrosine-protein kinase erbB-2 (Homo sapiens) (UniProt P04626); assay: as above; details: 18-24 h, at 10 µM, stronger effect = lower value
[3] = SK-BR-3 cell growth inhibitors, pilot screen, 24 h, human (AID 572); details: SK-BR-3 viability, CellTiter-Glo luminescence, at 10 µM, stronger effect = lower value;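 note: compound exposure lasted between 18 and 24 h rather than exactly 24 h; 100% = carrier-treated control wells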
[4] = HUVEC growth inhibition – cell-based, human, primary screen (AID 575;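 active = viability at or below 30% in both replicate assays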;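 note: 100% = median of untreated cell wells with 0.1% DMSO on each plate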); details: HUVEC proliferation, CellTiter-Glo luminescence, 72 h; at 10 µM; stronger effect = lower value
[5] = growth inhibitors of H69AR lung tumor, primary screen, human, duplicate replicates (AID 580;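 active = viability at or under a set limit in both replicates, limit being median viability minus 3 SD, cut at about 48% in these data, passing the limit was not always enough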;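 note: 100% = mean luminescence of untreated wells and 0% = no signal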); details: H69AR lung tumor cells viability, ATP luminescence, 72 h; at 10 µM; stronger effect = lower value
[6] = reversal of MRP1-mediated doxorubicin resistance, pilot screen, H69AR cells, doxorubicin co-treatment (AID 601;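 active = viability loss from added drug above about 55%, and viability with drug at most 40%, in both replicates, limit read from the data, passing the limit was not always enough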); details: CellTiter-Glo, 72 h, at 10 µM; for differential viability (reversal): stronger effect = higher value
[7] = Restrictive medium S. cerevisiae growth inhibition, OD615, pilot screen of yeast lifespan reduction project, restrictive growth control (AID 706;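 active = growth inhibition above a set limit, 3 SD over mean compound inhibition, in both replicates, cut at about 43% in these data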;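 note: modified DeaD lifespan yeast strain shifted to restrictive glucose medium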); details: OD615, 48 h, at 10 µM, stronger effect = higher value
[8] = viability gain of MRP-1-high H69AR cells under doxorubicin, pilot screen, MRP-1 activator project, CellTiter-Glo, duplicate (AID 807;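 active = viability increase at or above a cutoff of the median across tested compounds plus 3 SD, cut at about 8.5% in these data, passing the limit was not always enough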;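 note: compound pretreatment 18-22 h then 72 h combined with doxorubicin; 0% = doxorubicin alone and 100% = vehicle without doxorubicin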); details: H69AR viability with doxorubicin, CellTiter-Glo luminescence; at 10 µM; stronger effect = higher value
[9] = growth suppression of beta-catenin knockout HCT116, pilot screen, human colon tumor cells (AID 823;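 active = cell viability at or below a set limit in both duplicate runs, the limit being the all-compound median minus 4 SD, cut at about 23% in these data, passing the limit was not always enough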;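 note: 0% = wells killed by 20 µM Hyamine and 100% = untreated DMSO cell wells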); details: CellTiter-Glo, 60 h, at 10 µM, stronger effect = lower value
[10] = inhibitors of the yeast RAM network, pilot screen, dse1pr::URA3 reporter, 5-FOA selection (AID 869;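 active = inhibition over a set limit, the all-compound mean plus 3 SD, in both replicate runs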;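 note: 0% = DMSO wells with no growth and 100% = 10 µM 1-NA-PP1 with full growth; RAM network block rescues cells from 5-FOA so hits raise OD615 growth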); details: S. cerevisiae dse1pr::URA3 5-FOA growth, OD615, 2 d; at 10 µM; stronger effect = higher value; strain carries analog-sensitive mutant Cbk1 kinase
[11] = RAM signaling pathway blockade in yeast – S. cerevisiae, Pdr1DBD-CYC8 efflux-inhibited sensitized strain, primary screen (AID 1298;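 active = RAM network inhibition above 8.4% in each of two replicates, 3 SD over the compound average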;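 note: 0% = DMSO untreated cells without growth and 100% = 10 µM 1-NA-PP1 full growth; higher means more yeast growth rescued from 5-FOA killing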); details: S. cerevisiae cbk1-as DSE1-URA3 strain, 5-FOA growth OD615, 2 d; at 50 µM; stronger effect = higher value
[12] = growth suppression of PTEN-deleted HCT116, pilot screen, cell-based, HCT116 clonal line, CellTiter-Glo (AID 824;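 active = viability at or below 27.92% in each of two runs, the all-compound median minus 4 SD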;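 note: 0% = 20 µM Hyamine control and 100% = vehicle cell control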); details: 60 h, at 10 µM, stronger effect = lower value
[13] = H69AR cells + 2 uM doxorubicin, measured here: viability with 2 uM doxorubicin, stronger effect = lower value
[14] = H69AR cells, compound alone cytotoxicity

Chain of Receptor tyrosine-protein kinase erbB-2 (Homo sapiens) (P04626 whole entry, looked up): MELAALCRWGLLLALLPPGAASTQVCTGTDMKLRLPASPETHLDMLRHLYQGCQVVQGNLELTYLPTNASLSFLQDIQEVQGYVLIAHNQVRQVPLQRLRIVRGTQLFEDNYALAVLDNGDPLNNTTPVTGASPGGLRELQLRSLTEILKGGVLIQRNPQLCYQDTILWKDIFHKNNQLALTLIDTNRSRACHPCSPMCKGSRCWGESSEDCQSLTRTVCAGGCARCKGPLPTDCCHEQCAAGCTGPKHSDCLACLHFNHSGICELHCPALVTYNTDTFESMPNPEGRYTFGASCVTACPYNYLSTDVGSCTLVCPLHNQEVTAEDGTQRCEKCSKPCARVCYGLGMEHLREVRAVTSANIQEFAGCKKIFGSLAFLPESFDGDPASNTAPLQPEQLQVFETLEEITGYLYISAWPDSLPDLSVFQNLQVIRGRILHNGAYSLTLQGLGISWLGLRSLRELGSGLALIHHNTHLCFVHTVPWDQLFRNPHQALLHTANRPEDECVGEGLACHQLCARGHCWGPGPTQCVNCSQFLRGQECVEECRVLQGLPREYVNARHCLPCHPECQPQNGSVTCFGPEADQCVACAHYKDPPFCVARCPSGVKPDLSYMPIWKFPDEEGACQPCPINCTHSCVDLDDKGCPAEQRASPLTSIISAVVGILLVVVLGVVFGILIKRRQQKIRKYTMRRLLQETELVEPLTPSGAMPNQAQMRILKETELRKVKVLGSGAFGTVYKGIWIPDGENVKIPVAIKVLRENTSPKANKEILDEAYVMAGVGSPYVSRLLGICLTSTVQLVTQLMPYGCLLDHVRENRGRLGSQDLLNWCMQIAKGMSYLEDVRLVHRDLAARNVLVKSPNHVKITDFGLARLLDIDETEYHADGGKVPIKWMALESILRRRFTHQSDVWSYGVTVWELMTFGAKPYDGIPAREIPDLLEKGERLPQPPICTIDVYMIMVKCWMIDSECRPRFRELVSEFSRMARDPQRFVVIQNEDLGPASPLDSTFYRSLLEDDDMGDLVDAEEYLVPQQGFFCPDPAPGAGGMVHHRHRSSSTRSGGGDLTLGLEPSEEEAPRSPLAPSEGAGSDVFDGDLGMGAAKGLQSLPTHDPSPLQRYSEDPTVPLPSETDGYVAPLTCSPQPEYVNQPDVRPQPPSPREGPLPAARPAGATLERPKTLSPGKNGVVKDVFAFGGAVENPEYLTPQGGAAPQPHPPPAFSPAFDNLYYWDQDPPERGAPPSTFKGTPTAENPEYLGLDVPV

What does the source list for `C[C@H]1C[C@@H]2[C@H]([C@@H](O)C[C@@]3(C)[C@H]2CC[C@]3(O)C(=O)CO)[C@@]2(C)C=CC(=O)C=C12`?
viability [1]: 115%; Her2 level [2]: 115% (inactive); viability [3]: 115% (inactive); viability [4]: 93.8% (inactive); viability [5]: 88.1% (inactive); differential viability (reversal) ([6]; H69AR cells + 2 uM doxorubicin): 9.38% (inactive); viability [6, 13]: 78.7%; viability [6, 14]: 88.1%

For `CCn1cc(C(=O)O)c(=O)c2cnc(N3CCNCC3)nc21`, which viability [1] is on record?
The viability was 108%.

What about the Her2 level [2] of the same compound?
Its Her2 level is 102% (inactive).

And the viability [3]?
The viability was 108% (inactive).

And the viability [4]?
The viability was 96.5% (inactive).

And the viability [5]?
The viability was 107% (inactive).

And the differential viability (reversal) ([6]; H69AR cells + 2 uM doxorubicin)?
The differential viability (reversal) was 16.4% (inactive).

And the viability [6, 13]?
The viability was 90.9%.

And the viability [6, 14]?
Its viability is 107%.

With `CC(Sc1nc2ccccc2s1)C(=O)N1CCOCC1` (stereo not given) as the compound, how does the growth inhibition [7] read?
Its growth inhibition is 2.68% (inactive).

What about the viability increase [8] of the same compound?
The viability increase was -3.03% (inactive).

What about the viability [9] of the same compound?
The viability was 95.9% (inactive).

What about the inhibition [10] of the same compound?
The inhibition was 1.84% (inactive).

What about the RAM network inhibition [11] of the same compound?
Its RAM network inhibition is 6.03% (inactive).

Which viability [1] does the source give for `CC1(C)O[C@@H]2C[C@H]3[C@@H]4C[C@H](F)C5=CC(=O)C=C[C@]5(C)[C@@]4(F)[C@@H](O)C[C@]3(C)[C@]2(C(=O)CO)O1` here?
Its viability is 94%.

What about the Her2 level [2] of the same compound?
The Her2 level was 110% (inactive).

And the viability [3]?
The viability was 94% (inactive).

And the viability [4]?
The viability was 90.5% (inactive).

And the viability [5]?
The viability was 94.1% (inactive).

And the differential viability (reversal) ([6]; H69AR cells + 2 uM doxorubicin)?
Its differential viability (reversal) is 1.96% (inactive).

And the viability [6, 13]?
Its viability is 92.2%.

What about the viability [6, 14] of the same compound?
The viability was 94.1%.

For `O=c1n(CCCN2CCN(c3cccc(Cl)c3)CC2)nc2ccccn12`, which viability [1] is on record?
The viability was 81%.

And the Her2 level [2]?
Its Her2 level is 93% (inactive).

And the viability [3]?
Its viability is 81% (inactive).

And the viability [4]?
The viability was 99.2% (inactive).

What about the viability [5] of the same compound?
The viability was 87.3% (inactive).

What about the differential viability (reversal) ([6]; H69AR cells + 2 uM doxorubicin) of the same compound?
Its differential viability (reversal) is -7.03% (inactive).

What about the viability [6, 13] of the same compound?
The viability was 94.3%.

What about the viability [6, 14] of the same compound?
The viability was 87.3%.

For `CN1CCC(=C2c3ccccc3CC(=O)c3sccc32)CC1`, which viability [1] is on record?
The viability was 96%.

And the Her2 level [2]?
Its Her2 level is 87% (inactive).

And the viability [3]?
The viability was 96% (inactive).

And the viability [4]?
The viability was 76.4% (inactive).

What about the viability [5] of the same compound?
Its viability is 91.4% (inactive).

What about the differential viability (reversal) ([6]; H69AR cells + 2 uM doxorubicin) of the same compound?
The differential viability (reversal) was 11.8% (inactive).

And the viability [6, 13]?
Its viability is 79.6%.

And the viability [6, 14]?
The viability was 91.4%.

Which results are given for `CCCC(CCC)C(=O)OC1C[C@H]2CC[C@@H](C1)[N+]2(C)C` (stereo not given in full)?
viability [1]: 112%; Her2 level [2]: 95.5% (inactive); viability [3]: 112% (inactive); viability [4]: 108% (inactive); viability [5]: 94% (inactive); differential viability (reversal) ([6]; H69AR cells + 2 uM doxorubicin): 9.01% (inactive); viability [6, 13]: 85%; viability [6, 14]: 94%

With `COc1ccc(NC(=O)CC2SC(=Nc3ccccc3)NC2=O)c(OC)c1` (stereo not given) as the compound, how does the viability increase [8] read?
Its viability increase is 2.03% (inactive).

What about the viability [9] of the same compound?
The viability was 93.4% (inactive).

What about the viability [12] of the same compound?
Its viability is 92% (inactive).

What about the inhibition [10] of the same compound?
The inhibition was 2.23% (inactive).

What about the RAM network inhibition [11] of the same compound?
The RAM network inhibition was 7.78% (inactive).

Which results are given for `COc1ccc(-c2n[nH]c(C(F)(F)F)c2-c2cc3ccccc3o2)c(O)c1`?
viability increase [8]: -7.49% (inactive); viability [9]: 59.5% (inactive); viability [12]: 55% (inactive); inhibition [10]: -1.46% (inactive); RAM network inhibition [11]: -1.35% (inactive)

With `C[C@H]1C[C@H]2[C@@H]3CCC4=CC(=O)C=C[C@]4(C)[C@@]3(Cl)[C@@H](O)C[C@]2(C)[C@@]1(O)C(=O)CO` as the compound, how does the viability [1] read?
The viability was 110%.

And the Her2 level [2]?
Its Her2 level is 112% (inactive).

And the viability [3]?
The viability was 110% (inactive).

And the viability [4]?
Its viability is 91.4% (inactive).

And the viability [5]?
Its viability is 97.5% (inactive).

What about the differential viability (reversal) ([6]; H69AR cells + 2 uM doxorubicin) of the same compound?
The differential viability (reversal) was -5.3% (inactive).

What about the viability [6, 13] of the same compound?
Its viability is 103%.

And the viability [6, 14]?
Its viability is 97.5%.

With `CC(=O)OCC(=O)[C@@]12OC3(CCCC3)O[C@@H]1C[C@H]1[C@@H]3CCC4=CC(=O)C=C[C@]4(C)[C@@]3(F)[C@@H](O)C[C@@]12C` as the compound, how does the viability [1] read?
The viability was 132%.

And the Her2 level [2]?
Its Her2 level is 91.5% (inactive).

And the viability [3]?
The viability was 132% (inactive).

And the viability [4]?
Its viability is 86.6% (inactive).

And the viability [5]?
The viability was 83.1% (inactive).

What about the differential viability (reversal) ([6]; H69AR cells + 2 uM doxorubicin) of the same compound?
Its differential viability (reversal) is 2.75% (inactive).

And the viability [6, 13]?
Its viability is 80.3%.

And the viability [6, 14]?
Its viability is 83.1%.

For `CC1CCc2cc(F)cc3c(=O)c(C(=O)O)cn1c23` (stereo not given), which viability [1] is on record?
Its viability is 104%.

What about the Her2 level [2] of the same compound?
Its Her2 level is 100% (inactive).

And the viability [3]?
The viability was 104% (inactive).

What about the viability [4] of the same compound?
The viability was 98.5% (inactive).

What about the viability [5] of the same compound?
The viability was 104% (inactive).

What about the differential viability (reversal) ([6]; H69AR cells + 2 uM doxorubicin) of the same compound?
The differential viability (reversal) was 4.35% (inactive).

And the viability [6, 13]?
The viability was 99.2%.

What about the viability [6, 14] of the same compound?
The viability was 104%.

With `CN1CCN2c3ccccc3Cc3ccccc3C2C1` (stereo not given) as the compound, how does the viability [1] read?
Its viability is 82.5%.

What about the Her2 level [2] of the same compound?
The Her2 level was 117% (inactive).

What about the viability [3] of the same compound?
The viability was 82.5% (inactive).

And the viability [4]?
The viability was 73.4% (inactive).

What about the viability [5] of the same compound?
The viability was 90.2% (inactive).

What about the differential viability (reversal) ([6]; H69AR cells + 2 uM doxorubicin) of the same compound?
The differential viability (reversal) was 1.02% (inactive).

What about the viability [6, 13] of the same compound?
The viability was 89.1%.

What about the viability [6, 14] of the same compound?
Its viability is 90.2%.

What does the source list for `N[C@@H](Cc1cc(I)c(Oc2ccc(O)c(I)c2)c(I)c1)C(=O)O`?
viability [1]: 100%; Her2 level [2]: 87% (inactive); viability [3]: 100% (inactive); viability [4]: 86.9% (inactive); viability [5]: 97.6% (inactive); differential viability (reversal) ([6]; H69AR cells + 2 uM doxorubicin): 6.87% (inactive); viability [6, 13]: 90.8%; viability [6, 14]: 97.6%

Which viability [1] does the source give for `OC(CCN1CCCCC1)(c1ccccc1)C1CCCCC1` (stereo not given) here?
The viability was 69.5%.

And the Her2 level [2]?
Its Her2 level is 99.5% (inactive).

What about the viability [3] of the same compound?
The viability was 69.5% (inactive).

What about the viability [4] of the same compound?
Its viability is 84.9% (inactive).

What about the viability [5] of the same compound?
Its viability is 92.2% (inactive).

What about the differential viability (reversal) ([6]; H69AR cells + 2 uM doxorubicin) of the same compound?
The differential viability (reversal) was -0.69% (inactive).

What about the viability [6, 13] of the same compound?
Its viability is 92.9%.

What about the viability [6, 14] of the same compound?
Its viability is 92.2%.

Which viability increase [8] does the source give for `COC(=O)CSCc1nc2ccccc2[nH]c1=O` here?
The viability increase was -2.15% (inactive).

What about the viability [9] of the same compound?
Its viability is 101% (inactive).

What about the viability [12] of the same compound?
Its viability is 94.8% (inactive).

And the inhibition [10]?
The inhibition was 0.08% (inactive).

And the RAM network inhibition [11]?
Its RAM network inhibition is 1.09% (inactive).

What does the source list for `OCCN(CCO)c1nc(N2CCCCC2)c2nc(N(CCO)CCO)nc(N3CCCCC3)c2n1`?
viability [1]: 117%; Her2 level [2]: 94.5% (inactive); viability [3]: 117% (inactive); viability [4]: 79.6% (inactive)

With `Cc1nc2ccccc2c2nc3ccccc3n12` as the compound, how does the growth inhibition [7] read?
Its growth inhibition is 43.3% (active).

And the viability increase [8]?
Its viability increase is -0.65% (inactive).

And the viability [12]?
Its viability is 62.4% (inactive).

And the inhibition [10]?
The inhibition was 3.25% (inactive).

And the RAM network inhibition [11]?
The RAM network inhibition was 0.87% (inactive).

What does the source list for `O=C1C(=C2CCCCC2)SC(=S)N1Cc1ccco1`?
viability increase [8]: -4.02% (inactive); viability [9]: 80.2% (inactive); viability [12]: 84.4% (inactive); inhibition [10]: 0.825% (inactive); RAM network inhibition [11]: 2.66% (inactive)
